# The panel holds about 79,000 compounds, 15% with a hit somewhere; the sample as a whole holds those more often. Values without a mark were called inactive. Calls of active or inactive are those of the source. Rule as the data show it: active = growth inhibition above about 70%; inactive = the rest.
# Columns and labels:
# [1] = NCI Yeast Anticancer Drug Screen. Data for the rad50 strain (AID 155);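 also: 0% = growth of vehicle-only cultures of the same strain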; details: S. cerevisiae rad50 strain growth inhibition; at 50.0 µM; stronger effect = higher value
# In short: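 Compounds were tested on a yeast strain with an engineered DNA damage repair alteration; the reported value is growth inhibition normalised to vehicle treatment.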
# [2] = NCI Yeast Anticancer Drug Screen. Data for the mec2-1 strain (AID 157); details: S. cerevisiae mec2-1 strain, at 50.0 µM, stronger effect = higher value
# In short: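 Strain: mec2-1 (DNA repair/cell cycle alteration). Compound exposure, then growth measured; inhibition expressed relative to vehicle.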
# [3] = NCI Yeast Anticancer Drug Screen. Data for the sgs1 mgt1 strain (AID 161);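 also: 0% = growth of cultures given vehicle only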; details: S. cerevisiae sgs1 mgt1 strain, at 50.0 µM, stronger effect = higher value
# In short: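 Mutant yeast exposed to compound; growth scored against vehicle-only wells.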
# [4] = NCI Yeast Anticancer Drug Screen. Data for the cln2 rad14 strain (AID 165);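 also: 0% = growth equal to vehicle treated cultures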; details: S. cerevisiae cln2 rad14 strain, at 50.0 µM, stronger effect = higher value
# In short: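 Compounds are applied to the cln2 rad14 yeast strain, and growth is then compared with that of vehicle-treated cultures to give inhibition.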
# [5] = NCI Yeast Anticancer Drug Screen. Data for the bub3 strain (AID 167); details: S. cerevisiae bub3 mutant strain, at 50.0 µM, stronger effect = higher value
# In short: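 Growth of a checkpoint-deficient yeast mutant is measured after compound exposure. Values represent inhibition relative to vehicle.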
# [6] = NCI Yeast Anticancer Drug Screen. Data for the mlh1 rad18 strain (AID 175); details: S. cerevisiae mlh1 rad18 strain growth inhibition; at 50.0 µM; stronger effect = higher value
# In short: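 Read-out is yeast growth inhibition, calculated against vehicle-only controls. The compound was applied to a strain engineered with DNA damage repair alterations.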
Structure (SMILES),growth inhibition [1],growth inhibition [2],growth inhibition [3],growth inhibition [4],growth inhibition [5],growth inhibition [6]
CCCCCCCCCCCCOc1ccc(Br)cc1,11.4%,9.25%,19%,-23.4%,-13.4%,8.7%
CCOC(=O)COc1ccc(Cc2ccc3c(c2)OCO3)cc1C,-0.7%,3.1%,-2.45%,-6.05%,16.2%,0.9%
CC1(C)C(=NNC(=O)C[N+](C)(C)C)C(C)(C)C1=NNC(=O)C[N+](C)(C)C,-0.4%,-11.9%,-32.9%,-46.4%,-0.15%,-13.5%
CC1(C)N=C(N)NC(Nc2ccc(Cl)cc2)=N1,9.6%,9.05%,10.8%,-20.8%,14.6%,33.6%
CCCCCCCCCCCCNc1ncnc2c1cnn2C,-9.1%,-14.4%,-1.25%,-47.2%,23.9%,-25.2%
C=C1CC2OC(=O)C(=C)C2C(OC(=O)c2ccccc2)/C=C(\C)CCC1OC(=O)c1ccccc1 (configuration not stated),-13.7%,-3.25%,-11.2%,-39.3%,-0.85%,-21.4%
O=[N+]([O-])c1ccc(C=NC23CC4CC(CC(C4)C2)C3)cc1,-8.05%,-11.1%,-0.35%,14.2%,5.55%,-3.9%
CN(C)c1ccc(C(=O)C2N=NCC2c2ccccc2)cc1 (configuration not stated),10.3%,-1.3%,13%,7.3%,12.8%,17.2%
CSc1ccc(OC(=O)Nc2cc([N+](=O)[O-])ccc2F)cc1C,16.6%,11.2%,16%,12.2%,28.8%,17.1%
CC(O)(c1ccco1)c1nc2ccccc2s1 (configuration not stated),-10.4%,15.6%,0.55%,-6.2%,-1.25%,-11.8%
O=S(Nc1ccc(Br)cc1)c1ccccc1 (configuration not stated),-3.5%,-0.35%,5.65%,-8.2%,3.4%,1.55%
CC(C)=NNC=N/C(C#N)=C(\N)C#N,-14.3%,-0.55%,-17.5%,18%,-9.6%,-24.7%
CC(C)(C)c1cc(C(C)(C)C)c(P(C(O[Si](C)(C)C)=C(c2ccccc2)c2ccccc2)C(O[Si](C)(C)C)=C(c2ccccc2)c2ccccc2)c(C(C)(C)C)c1,-14.7%,-8.45%,-3.7%,5.2%,-5%,15.2%
COc1cc(-c2nnc3n2NC=C(C(=O)O)S3)cc(OC)c1OC,6.75%,2.45%,-10.9%,5.45%,28.2%,21.8%
CCOC(=O)C(=O)Nc1ccccc1CC,-3%,2.9%,-12.3%,-33.5%,11.2%,-3.35%
OC1c2ccccc2-c2ccccc21,35.6%,0.95%,-15.4%,-22.3%,6.8%,25.2%
COc1cc2c(c(OC)c1OC)CCC1(C)C(=O)NN=C21 (configuration not stated),-18.1%,11.1%,23.5%,-1.55%,13.7%,3.9%
O=C(/C=C/c1ccc(O)cc1)NCCc1c[nH]c2ccc(O)cc12,0.75%,-10%,10%,8.35%,-3.7%,7.75%
CC[N+](CC)(CC)Cc1cc2ccccc2n1C(=O)OC,-9.25%,-24.4%,-25.8%,-1.4%,-12.2%,-28.9%

Structure (SMILES),growth inhibition [1],growth inhibition [2],growth inhibition [3],growth inhibition [4],growth inhibition [5],growth inhibition [6]
O=C(CC(C(=O)c1cccs1)c1ccsc1)c1cccs1 (configuration not stated),-23.8%,-22.6%,0.85%,21%,25.8%,-38.7%
[Cl][Sn]1([Cl])[CH2]CCCCCCCCCC[CH2][Sn]([Cl])([Cl])[CH2]CCCCCCCCCC[CH2]1,-12.9%,1.2%,9.65%,-12.7%,-13.6%,-25.5%
O=[N+]([O-])c1ccc(Sc2cccs2)c([N+](=O)[O-])c1,-12.8%,28.9%,18.9%,4.1%,13.9%,57%
CCOC(=O)C(C)(Cc1cccc2ccccc12)C(=O)OCC,-33.6%,-19.3%,5.1%,-54.2%,29.8%,-24.9%
CCc1ccc(Cc2ccc(CC)c(NC(=O)C(=O)C3NC(=S)NC3=O)c2CC)c(CC)c1NC(=O)C(=O)C1NC(=S)NC1=O (configuration not stated),-5.2%,-9.5%,5.25%,5.1%,3.85%,-3.65%
COC(=O)C12OCC34C(CC5C(C)CC(=O)C(O)C5(C)C3C(O)C1O)OC(=O)C(OC(C)=O)C24 (configuration not stated),31.2%,44.4%,11.6%,36%,24.2%,31.6%
COc1ccc([N+](=O)[O-])cc1NC(=O)N/N=C(\C)C(C)(C)C,5.2%,18.2%,8.8%,-9.35%,3.4%,6.3%
CC1CCC2C(C)(C)CC3(C)CCC1C23O (configuration not stated),29.9%,45.5%,81% (active),30.4%,61.6%,83.2% (active)
CC(=O)NC(CCCc1ccccc1)C(=O)O (configuration not stated),7.65%,9%,-17.1%,-23.1%,2.45%,-18.9%
O=[N+]([O-])c1ccc(N/N=C/C(Br)(Br)Br)c([N+](=O)[O-])c1,-5.85%,-0.65%,-21.2%,-11.9%,-14.4%,-27.9%
Nc1cc(N)n(C2=NCCN2)n1,-1.5%,-27.5%,8%,11.1%,0%,-13.3%
COc1ccc(Nc2cccc(Cl)c2)cc1,97% (active),98.2% (active),96.5% (active),95.9% (active),95.6% (active),97.8% (active)
O=S(=O)(O)c1cc2c3ccccc3ccc2c2ccccc12,1.75%,-5.35%,13.8%,-15.5%,-1.35%,21.8%
O=S(=O)(O)c1cc(Cl)c(O)c(Cl)c1,7.25%,-21.8%,9.15%,-41.9%,6.8%,23.2%
N#CC(C#N)=CNC(N)=S,-4.7%,-8.75%,-20.7%,13.7%,-14.8%,10.1%
COc1ccc(N2C(=O)C3c4[nH]c5ccccc5c4C4CC(C)CC(C)C4C3C2=O)cc1 (configuration not stated),53%,0.65%,8.85%,-25.2%,41%,14.7%
Cc1[nH]c2ccc(C(=O)NN)cc2c1CC(=O)NN,12.2%,8.45%,14.8%,-23.1%,6.55%,25.1%
COC(=O)C(/C(=N/NC(=O)c1ccncc1)C(=O)Nc1ccccc1OC)c1nc2ccc(Cl)cc2[nH]c1=O (configuration not stated),5.8%,-6%,-11%,-38%,-17.7%,11.4%
